{
  "source": "paper PMC7862700",
  "about": "“An all-to-all approach to the identification of sequence-specific readers for epigenetic DNA modifications on cytosine”",
  "test_in_all_cases": "DAPPL (digital affinity profiling via proximity ligation, sequencing); 10 mM Tris-HCl pH 7.5, 50 mM NaCl, 1 mM DTT, 4% glycerol, room temperature, 30 min; GST-TFs on glutathione beads, 16-mer random dsDNA library, 0.1% formaldehyde crosslink after washing; high values mean tight binding",
  "conditions_in_all_cases": "protein: recombinant; tags: N-terminal GST; dsDNA, one strand shown",
  "key": {"FLI1": {"molecular_target": "T1, FLI1 (Homo sapiens, UniProt Q01543 1-452)", "T1 sequence": "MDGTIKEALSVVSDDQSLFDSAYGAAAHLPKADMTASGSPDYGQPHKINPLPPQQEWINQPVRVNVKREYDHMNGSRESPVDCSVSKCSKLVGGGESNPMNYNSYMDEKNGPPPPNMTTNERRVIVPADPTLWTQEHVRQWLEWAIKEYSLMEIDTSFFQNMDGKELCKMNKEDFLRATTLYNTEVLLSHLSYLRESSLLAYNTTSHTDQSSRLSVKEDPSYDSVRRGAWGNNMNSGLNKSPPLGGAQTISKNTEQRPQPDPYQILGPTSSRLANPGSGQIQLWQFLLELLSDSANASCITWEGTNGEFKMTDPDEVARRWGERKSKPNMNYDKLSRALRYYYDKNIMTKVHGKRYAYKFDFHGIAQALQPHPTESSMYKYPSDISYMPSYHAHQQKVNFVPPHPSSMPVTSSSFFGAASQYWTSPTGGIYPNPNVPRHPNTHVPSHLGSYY", "method_in_brief": "(§1)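 Human transcription factors fused to GST were expressed in yeast, captured on glutathione beads, given DNA barcodes and pooled with a GST-only negative control. Pools were incubated with 200 nmole of a 16-mer random double-stranded DNA library in Tris/NaCl/DTT/glycerol buffer at room temperature for 30 min. They were then washed, crosslinked with 0.1% formaldehyde, proximity-ligated (BsaI/T4 ligase, 1 h, 37 °C), PCR-amplified and sequenced on an Illumina NextSeq500. Binding signal is each 6-mer's read frequency for a factor divided by its frequency for the GST control.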"}, "ELK1": {"molecular_target": "T2, ELK1 (Homo sapiens, UniProt P19419 1-428)", "T2 sequence": "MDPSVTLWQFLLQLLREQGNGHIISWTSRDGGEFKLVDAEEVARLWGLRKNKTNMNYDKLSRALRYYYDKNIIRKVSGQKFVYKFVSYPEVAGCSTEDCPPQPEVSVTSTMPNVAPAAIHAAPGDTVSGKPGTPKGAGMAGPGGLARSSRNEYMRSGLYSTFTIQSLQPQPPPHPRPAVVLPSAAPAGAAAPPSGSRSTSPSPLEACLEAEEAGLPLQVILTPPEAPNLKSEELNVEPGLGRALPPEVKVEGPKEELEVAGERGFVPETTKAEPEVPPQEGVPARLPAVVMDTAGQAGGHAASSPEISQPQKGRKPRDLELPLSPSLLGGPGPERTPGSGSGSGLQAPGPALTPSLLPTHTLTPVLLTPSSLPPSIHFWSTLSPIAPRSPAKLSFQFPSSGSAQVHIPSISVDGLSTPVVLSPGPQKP", "method_in_brief": "as §1"}, "GABPA": {"molecular_target": "T3, GABPA (Homo sapiens, UniProt Q06546 1-454)", "T3 sequence": "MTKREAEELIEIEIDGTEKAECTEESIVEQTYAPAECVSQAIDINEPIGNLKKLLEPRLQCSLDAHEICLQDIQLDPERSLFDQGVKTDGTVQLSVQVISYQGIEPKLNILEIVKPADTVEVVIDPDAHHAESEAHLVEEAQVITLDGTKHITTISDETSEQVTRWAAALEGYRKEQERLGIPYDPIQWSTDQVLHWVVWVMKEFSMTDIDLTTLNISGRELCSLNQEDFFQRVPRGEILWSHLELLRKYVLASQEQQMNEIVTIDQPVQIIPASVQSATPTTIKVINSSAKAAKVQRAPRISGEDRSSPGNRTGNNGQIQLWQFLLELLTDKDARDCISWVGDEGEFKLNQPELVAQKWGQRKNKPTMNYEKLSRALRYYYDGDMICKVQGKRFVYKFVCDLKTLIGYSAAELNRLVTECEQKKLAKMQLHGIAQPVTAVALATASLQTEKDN", "method_in_brief": "as §1"}, "ERG": {"molecular_target": "T4, ERG (Homo sapiens, UniProt P11308 1-479)", "T4 sequence": "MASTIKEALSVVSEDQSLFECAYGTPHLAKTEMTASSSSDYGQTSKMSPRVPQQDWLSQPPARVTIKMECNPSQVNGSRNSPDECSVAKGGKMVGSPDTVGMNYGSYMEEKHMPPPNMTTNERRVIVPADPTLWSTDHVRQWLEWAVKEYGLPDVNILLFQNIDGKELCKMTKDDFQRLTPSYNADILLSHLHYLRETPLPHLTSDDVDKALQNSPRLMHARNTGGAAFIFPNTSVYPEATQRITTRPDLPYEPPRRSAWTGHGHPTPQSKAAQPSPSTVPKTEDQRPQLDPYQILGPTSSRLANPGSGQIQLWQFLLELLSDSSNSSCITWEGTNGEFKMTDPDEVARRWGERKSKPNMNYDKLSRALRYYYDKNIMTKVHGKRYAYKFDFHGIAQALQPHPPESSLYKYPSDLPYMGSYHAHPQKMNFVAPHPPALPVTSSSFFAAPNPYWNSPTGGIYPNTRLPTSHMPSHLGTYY", "method_in_brief": "as §1"}, "ELF1": {"molecular_target": "ELF1 (Homo sapiens, UniProt P32519 1-619)", "sequence (P32519 whole entry)": "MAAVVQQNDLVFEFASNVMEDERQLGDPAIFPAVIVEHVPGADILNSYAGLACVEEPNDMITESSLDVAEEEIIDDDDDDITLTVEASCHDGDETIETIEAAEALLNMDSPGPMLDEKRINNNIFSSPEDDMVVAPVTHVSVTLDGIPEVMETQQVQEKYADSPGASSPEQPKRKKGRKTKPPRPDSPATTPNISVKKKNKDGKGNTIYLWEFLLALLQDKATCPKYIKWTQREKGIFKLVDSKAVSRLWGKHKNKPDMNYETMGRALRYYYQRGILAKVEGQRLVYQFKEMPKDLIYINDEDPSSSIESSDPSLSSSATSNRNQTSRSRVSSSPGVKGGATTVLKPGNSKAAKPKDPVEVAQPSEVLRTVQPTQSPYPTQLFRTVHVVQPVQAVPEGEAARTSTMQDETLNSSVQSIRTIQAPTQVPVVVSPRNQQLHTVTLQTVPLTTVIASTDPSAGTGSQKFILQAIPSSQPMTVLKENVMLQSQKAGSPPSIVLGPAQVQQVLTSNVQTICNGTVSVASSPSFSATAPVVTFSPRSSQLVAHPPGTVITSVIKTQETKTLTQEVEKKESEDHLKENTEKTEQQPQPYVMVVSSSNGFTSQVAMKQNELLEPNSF", "method_in_brief": "as §1"}, "EHF": {"molecular_target": "T5, EHF (Homo sapiens, UniProt Q9NZC4 1-300)", "T5 sequence": "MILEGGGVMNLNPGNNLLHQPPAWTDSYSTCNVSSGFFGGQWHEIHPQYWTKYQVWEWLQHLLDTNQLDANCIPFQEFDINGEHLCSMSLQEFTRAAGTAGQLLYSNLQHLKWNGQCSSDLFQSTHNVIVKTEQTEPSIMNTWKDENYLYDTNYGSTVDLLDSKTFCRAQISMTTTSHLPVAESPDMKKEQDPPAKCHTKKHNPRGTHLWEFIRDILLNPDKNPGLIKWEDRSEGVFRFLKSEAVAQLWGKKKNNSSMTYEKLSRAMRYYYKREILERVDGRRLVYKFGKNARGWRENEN", "method_in_brief": "as §1"}, "SPI1": {"molecular_target": "SPI1 (Homo sapiens, UniProt P17947 1-270)", "method_in_brief": "as §1"}, "SPIB": {"molecular_target": "SPIB (Homo sapiens, UniProt Q01892 1-262)", "sequence (Q01892 whole entry)": "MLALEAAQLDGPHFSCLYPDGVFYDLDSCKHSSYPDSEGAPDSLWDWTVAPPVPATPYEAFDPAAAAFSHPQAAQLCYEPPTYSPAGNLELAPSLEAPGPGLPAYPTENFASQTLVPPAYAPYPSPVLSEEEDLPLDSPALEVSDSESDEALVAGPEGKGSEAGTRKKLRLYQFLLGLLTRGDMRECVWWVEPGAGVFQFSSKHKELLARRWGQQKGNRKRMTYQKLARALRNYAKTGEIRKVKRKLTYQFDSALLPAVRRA", "method_in_brief": "as §1"}, "ELK3": {"molecular_target": "T6, ELK3 (Homo sapiens, UniProt P41970 1-407)", "T6 sequence": "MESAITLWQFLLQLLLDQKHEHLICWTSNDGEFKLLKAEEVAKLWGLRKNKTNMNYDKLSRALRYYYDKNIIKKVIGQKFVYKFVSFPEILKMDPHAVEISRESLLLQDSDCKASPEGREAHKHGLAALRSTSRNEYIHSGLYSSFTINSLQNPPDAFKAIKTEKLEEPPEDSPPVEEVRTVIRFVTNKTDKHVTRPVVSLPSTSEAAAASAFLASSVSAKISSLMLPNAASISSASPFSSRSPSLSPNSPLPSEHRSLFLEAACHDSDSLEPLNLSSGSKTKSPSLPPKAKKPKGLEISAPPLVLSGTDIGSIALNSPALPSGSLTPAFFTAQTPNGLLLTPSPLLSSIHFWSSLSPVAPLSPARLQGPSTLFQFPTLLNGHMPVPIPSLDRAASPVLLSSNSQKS", "method_in_brief": "as §1"}},
  "data": [
    {"sequence": "CTGTAC", "values": [
      {"measurement": "binding signal", "setting": "FLI1", "result": "1.28 fold enrichment (6-mer frequency, TF over GST control)"},
      {"measurement": "binding signal", "setting": "ELK1", "result": "1.31 fold enrichment (6-mer frequency, TF over GST control)"},
      {"measurement": "binding signal", "setting": "GABPA", "result": "1.23 fold enrichment (6-mer frequency, TF over GST control)"},
      {"measurement": "binding signal", "setting": "ERG", "result": "1.39 fold enrichment (6-mer frequency, TF over GST control)"},
      {"measurement": "binding signal", "setting": "ELF1", "result": "1.38 fold enrichment (6-mer frequency, TF over GST control)"},
      {"measurement": "binding signal", "setting": "EHF", "result": "1.33 fold enrichment (6-mer frequency, TF over GST control)"},
      {"measurement": "binding signal", "setting": "SPI1", "result": "1.4 fold enrichment (6-mer frequency, TF over GST control)"},
      {"measurement": "binding signal", "setting": "SPIB", "result": "1.3 fold enrichment (6-mer frequency, TF over GST control)"},
      {"measurement": "binding signal", "setting": "ELK3", "result": "1.24 fold enrichment (6-mer frequency, TF over GST control)"}
    ]}
  ]
}
